Consider 40 molecules from PubChem BioAssay (NCI).

Compounds without any hit were thinned out: in the full panel of roughly 83,000, 20% have a hit.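 The endpoint reported here, percent growth, reads 100 for growth as untreated, 0 for no net growth and -100 for all cells dead.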 The source made the active and inactive calls.

The test system of the experiment is NCI-H460 lung. Kind of experiment: NCI-60 one-dose screen, 48 h (100 = growth as untreated, 0 = no growth, -100 = all killed). The settings on record: 10 µM unless noted. How it is done:
Growth inhibition of the NCI-H460 human Non-Small Cell Lung tumor cell line is measured as a screen for anti-cancer activity. Cells are grown in 96 well plates and exposed to the test compound for 48 hours. Compounds are tested at a single concentration, which is 10^-5 M for most compounds. The reported endpoint is percent growth (GI% or GIPRCNT), where numbers from 0 - 100% represent growth inhibition, and numbers from -100% - 0 represent cell death. For example, a value of 40 represents 60% growth inhibition. A value of 0 means no net growth occurred over the course of the experiment. A value of -40 indicates 40% of cells at the beginning of the experiment died by the end of the experiment. A value of -100 means all cells are dead at the end of the experiment.
NCI-60 Human Tumor Cell Lines Screen was performed using the standard one-dose NCI protocol, which is described in more detail at https://dtp.cancer.gov/discovery_development/nci-60/default.htm.
Compounds with GIPRCNT values below 10 were considered active. Activity score was based on GIPRCNT using the following formula: […]
Score is 0 for GIPRCNT values of 100 or above, 50 for GIPRCNT values of 0, and 100 for GIPRCNT values of -100.
Turning to `Cc1nc2c(=O)[nH]c(SCC(=O)Nc3cccc(F)c3)nc2[nH]c1=O`, the growth is 102% (inactive).

With `O=C(NCCCN1CCOCC1)c1cccc(N2C(=O)/C(=C/c3ccc(F)cc3)SC2=S)c1`, the growth is 107% (inactive).

For `C#CCOc1ccc2ncnc(Nc3cccc(NC(=O)C=C)c3)c2c1`, the growth is 65.1% (inactive).

Take `C=CCn1c(SCC(=O)Nc2ccc(C(=O)/C=C/c3cc4cc(OC)ccc4nc3Cl)cc2)nnc1-c1ccc(Br)cc1`: the growth is 88.4% (inactive).

Regarding `Brc1ccc(-n2cc(-c3nn[nH]n3)c(-c3cccs3)n2)cc1`, the growth was 105% (inactive).

For `Clc1ccc(Nc2nnc(COc3ccccc3)c3ccccc23)cc1`, the growth is 3.1% (active).

With `O=C(Nc1cc(Cl)ccc1O)c1ccc(Nc2ccnc(C(F)(F)F)c2)cc1`, the growth is 7.25% (active).

Take `O=C(c1ccc(-c2ccccc2)cc1)c1ccc([N+](=O)[O-])cc1`: the growth is 109% (inactive).

`CC(C)=CCC[C@](C)(O)[C@H]1CC[C@]2(C)[C@@H]1CC[C@@H]1[C@@]3(C)Cc4nccnc4C(C)(C)[C@@H]3CC[C@]12C`: the growth is 73.6% (inactive).

`O=C1/C(=C/c2ccc(-c3ccc(Br)cc3)o2)SC(=S)N1CCc1ccc(O)cc1`: the growth is 60.3% (inactive).

On to `CS(=O)(=O)Nc1cc(-c2ccc3ncnc(Nc4ccc5c(cnn5Cc5ccccn5)c4)c3c2)cnc1Cl`, for which the growth is 85.8% (inactive).

Turning to `CCN(CC)CCOc1ccc(C(=C(C)c2ccc(Cl)cc2)c2ccc(OCCN(CC)CC)cc2)cc1`, the growth was -76.6% (active).

Consider `Oc1ccc(CCn2c(O)c(/C=C3\CN=c4ccccc4=N3)sc2=S)cc1`, for which the growth is 83.3% (inactive).

In the case of `Cc1ccc(/C=N/Nc2nc(Nc3ccccc3)nc(-n3nc(C)cc3C)n2)cc1`, the growth is 6.72% (active).

In the case of `CC(C)(C)n1cc(-c2ccnc(NCCNS(=O)(=O)c3cccc4ccccc34)c2)c(-c2cccc(F)c2)n1`, the growth is -26.9% (active).

On to `O=C1c2cccnc2C(=O)c2c1c(C(=O)NCCCN1CCCCC1)c1ccccn21`, for which the growth is -69.9% (active).

For the molecule `CCCCN1C(=O)/C(=c2\sc3n(c2=O)C2C(NN=3)N(CC)C(=O)N2CC)c2ccccc21` (stereo not given), the growth is 3.01% (active).

As to `C1=CN2CC(c3ccccc3)=NNC2c2ccccc21` (stereo not given), the growth was 98% (inactive).

For `CN(C)c1ccc(/C=C/C(=O)c2ccc(-n3cc(CN4CCN(c5cc6c(cc5F)c(=O)c(C(=O)O)cn6C5CC5)CC4)nn3)cc2)cc1`, the growth is 32.5% (inactive).

In the case of `COc1cc(-c2nc(SCCC(C)C)nc(Nc3ccccc3Cl)c2C#N)cc(OC)c1OC`, the growth is 97.7% (inactive).

For the molecule `O=CC1(C2(C=O)c3ccccc3-c3ccccc32)c2ccccc2-c2ccccc21`, the growth was -46.9% (active).

As for `Cc1cccc(Cl)c1NC(=O)c1ccc2nc(NC(=O)NCCN(C)C)sc2c1`, the growth was 107% (inactive).

Regarding `C[C@@H]1CCC[C@H]1CC(N)C(=O)O` (stereo not given in full), the growth is 102% (inactive).

For `C=C(C)[C@@H]1CC[C@]2(C(=O)NCCNCCN)CC[C@]3(C)[C@H](CC[C@@H]4[C@@]5(C)C/C(=C/c6ccncc6)C(=O)C(C)(C)[C@@H]5CC[C@]43C)[C@@H]12`, the growth is 99.2% (inactive).

Consider `OCCOCCN(Cc1ccccn1)Cc1cc(I)cc(I)c1O`, for which the growth is 59.5% (inactive).

Consider `N=C(N)c1ccc(-c2ccc(-c3cc(Cl)cc(Cl)c3)o2)o1`, for which the growth was -78.3% (active).

As to `COc1ccc(-c2ccc3cnc4sc(-c5ccc(OC)cc5)nc4c3n2)cc1`, the growth is 102% (inactive).

For `Cn1c(-c2ccc(Br)cc2)c(O)c(=O)c2c(F)cccc21`, the growth was 20.5% (inactive).

For the molecule `CCNc1nc(-c2ccc(Cl)c(OC)c2)c(-c2ccnc(NCCCNS(=O)(=O)c3ccc(Cl)cc3)n2)s1`, the growth is 63.7% (inactive).

Regarding `CN([O-])c1nc(N(C)[O-])nc(N2CCOCC2)n1.CN([O-])c1nc(N(C)[OH2+])nc(N2CCOCC2)n1.[Fe+3]`, the growth was 36.1% [100 µM] (inactive).

`COc1cc(-n2cc(-c3cc(O)c(C/C=C(\C)CCC=C(C)C)c(O)c3)nn2)cc2c1O[C@]1(C)CC[C@@H](O)C(C)(C)[C@H]1C2`: the growth was 10.4% (inactive).

With `N#Cc1nc(-c2ccccc2)oc1S(=O)(=O)N1CCOCC1`, the growth was 109% (inactive).

Consider `O=C1N[C@@H]2NC(=[N+]3CCOCC3)N[C@@H]2N1`, for which the growth is 104% (inactive).

`O=C(c1ccc(-c2nc(CSc3nc4ccccc4s3)no2)cc1)N1CCSCC1`: the growth is 69.6% (inactive).

For the molecule `COc1cccc(CNc2ncnc3c2ncn3C2OC(CO)C(O)C2O)c1O` (stereo not given), the growth is 45.7% (inactive).

In the case of `C#COc1cccc(Nc2ncnc3ncc(NC(=O)CCl)cc23)c1`, the growth is -5.59% [6.25 µM] (active).

With `COc1cc(CNS(=O)(=O)c2ccc(C)cc2)ccc1OCc1cn(-c2ccc(F)cc2)nn1`, the growth is 103% (inactive).

Take `CC(=O)[C@@H]1CCC=C2CC[C@]3(C)[C@@H](CC[C@@H]4[C@@]5(C)CCCNC(C)(C)[C@@H]5CC[C@]43C)[C@H]21`: the growth was -34.6% (active).

Consider `CC1(c2ccccc2O)NN=C(/N=C/c2cccc([N+](=O)[O-])c2)N1C(Cc1c[nH]c2ccccc12)C(=O)O` (stereo not given), for which the growth is 102% (inactive).

For `CC(=O)Cc1nsc(NC(=O)c2cc(-c3cc(Cl)cc(Cl)c3)oc2C)n1`, the growth is 103% (inactive).
